PubChem BioAssay AID1209 (Sanford-Burnham Center for Chemical Genomics, 2008)
Among all 190,000 compounds or so, about 810 (0.43%) were called active. Many of the other results were omitted from the sample, so actives are more common in it than they were. Values without a mark were called inactive. Cut-off read from the data, not from the text of the source: active = inhibition above about 50%; inactive = the rest.

These compounds were tested against Mannose-6-phosphate isomerase (Homo sapiens) (UniProt P34949) (assay: inhibitors of human PMI, primary screen, biochemical, fluorescence intensity, coupled assay (AID 1209;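 note: plate controls were DMSO vehicle for no effect and wells lacking substrate for full effect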)). Details: purified PMI enzyme, at 20 µM, stronger effect = higher value.
Chain of Mannose-6-phosphate isomerase (Homo sapiens) (P34949 whole entry, looked up): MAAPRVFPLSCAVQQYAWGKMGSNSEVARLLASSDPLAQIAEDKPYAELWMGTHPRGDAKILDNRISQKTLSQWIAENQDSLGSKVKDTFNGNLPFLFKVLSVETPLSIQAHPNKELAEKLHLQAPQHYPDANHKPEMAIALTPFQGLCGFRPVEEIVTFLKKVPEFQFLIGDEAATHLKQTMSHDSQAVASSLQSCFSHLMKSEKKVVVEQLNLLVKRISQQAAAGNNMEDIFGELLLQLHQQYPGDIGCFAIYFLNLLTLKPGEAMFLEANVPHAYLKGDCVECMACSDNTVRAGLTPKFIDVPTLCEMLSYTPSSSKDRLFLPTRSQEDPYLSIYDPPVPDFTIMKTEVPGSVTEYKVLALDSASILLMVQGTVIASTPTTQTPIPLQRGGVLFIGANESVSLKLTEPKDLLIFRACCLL
`O=C(CCCc1c[nH]c2ccccc12)NCC1COc2ccccc2O1` (stereo not drawn) was tested, and the inhibition was -0.7%. Compound `Cc1cc(NC(=O)CCc2ccc(S(=O)(=O)N3CCOCC3)cc2)n(-c2ccccc2)n1` has an inhibition of -7%. For `Cc1ccc(C)c(N2C(=N)S/C(=C\c3ccc(-c4ccccc4C(=O)O)o3)C2=O)c1`, the inhibition was 18.5%. With `CCOC(=O)C1(CCOC)CCN(Cc2ccccc2-c2ccco2)CC1` the inhibition was 3.5%. With `CC[n+]1ccccc1/C=C/Nc1ccccc1` the inhibition was 62% (active). In the case of `CCN(CC)S(=O)(=O)c1ccc(N2CCCC2)c(NS(=O)(=O)c2ccc(OC)cc2)c1`, the inhibition is reported as -1.6%. Work on `Cc1cc(C)cc(N(C(=O)CNS(=O)(=O)c2ccccc2)C(C(=O)NCc2ccccc2)c2ccc(C)o2)c1` (stereo not drawn) yielded an inhibition of 18.8%. For `CCc1c(C)sc(NC(=O)CSc2nc3c(c(C(F)(F)F)n2)CCc2ccccc2-3)c1C#N`, the inhibition was 0.3%. `COC(=O)c1c(-c2ccccc2)csc1NC(=O)C1CC=CCC1C(=O)O` (stereo not drawn) was tested, and the inhibition was -6.8%. In the case of `O=c1[nH]c2ccccc2c(O)c1O`, the inhibition is reported as 71.8% (active). In the case of `Cc1ccc(C2CC(C(F)(F)F)n3ncc(C(=O)NCc4ccco4)c3N2)cc1` (stereo not drawn), the inhibition is reported as 108% (active). `Cc1cc(N/N=C/c2ccccc2)nc(NCc2ccccc2)n1` gave an inhibition of 21.5%. `Cc1ccc2c(c1)cc(CN(Cc1ccco1)C(=O)COc1ccccc1)c1nnnn12` was tested, and the inhibition was -0.9%. In the case of `COCCCNC(=S)N/N=C/c1ccc(N(C)C)cc1`, the inhibition is reported as 1%. For `FC(F)(F)c1cccc(OCCOCCn2cncn2)c1`, the inhibition was 3.9%. For `CCOC(=O)c1cnc2ccc(C)cc2c1NCCO`, the inhibition was -0.9%. Compound `Nc1ccc2c(c1)OC1(CCCC1)O2` has an inhibition of 6.1%. In the case of `O=C(CCN1CCCC1Cc1ccccc1)c1ccc2c(c1)OCCO2` (stereo not drawn), the inhibition is reported as 50.8% (active). `O=c1c2cc(Br)ccc2nc(-c2ccc([N+](=O)[O-])cc2)n1O` was tested, and the inhibition was -3.6%. Work on `CCOC(=O)N1CCN(C(=O)CSc2ccc(-c3ccc(OC)cc3)nn2)CC1` yielded an inhibition of -0.8%. With `O=C(NCc1ccco1)c1cnn2c1NC(c1ccc(Br)cc1)CC2C(F)(F)F` (stereo not drawn) the inhibition was 27%. `CCOC(=O)c1sc(=S)n(-c2cc(F)ccc2F)c1N` gave an inhibition of 37.9%. Work on `O=C(NCc1ccncc1)c1cncc(Br)c1` yielded an inhibition of 2%. Compound `CN(C)/C=C1\C(=O)N(c2ccc([N+](=O)[O-])cc2)N=C1c1ccccc1` has an inhibition of 24.5%. For `CCN1C(=O)c2cccc3c(N)ccc1c23`, the inhibition was 64.7% (active). `COc1ccc(C(=O)CNc2ccccc2CO)cc1` gave an inhibition of -10.5%. In the case of `c1ccc2[nH]c(SCCN3CCOCC3)nc2c1`, the inhibition is reported as -3.1%. `Cc1nn(-c2cc(N3CCCCC3)ccc2N)c(=O)c2ccccc12` was tested, and the inhibition was 25.5%. In the case of `CCN1CCN(C(c2cccc(OC)c2)c2sc3nc(C)nn3c2O)CC1` (stereo not drawn), the inhibition is reported as 2.4%. For `Cc1cccc(C(C)C)c1NC(=O)COC(=O)Cc1ccsc1`, the inhibition was 9%. For `Cc1ccccc1-n1nnnc1SCc1ncc(-c2ccccc2)o1`, the inhibition was 5.3%. In the case of `C/C(=N\NC(=O)Cc1ccccc1)c1cccs1`, the inhibition is reported as 9.1%. `Cc1c(NC(=O)CCC2CCCCC2)c(=O)n(-c2ccccc2)n1C` gave an inhibition of -13.7%. For `O=c1c(Cc2ccc(F)cc2)c(O)ccn1CCCn1ccnc1`, the inhibition was 3%. With `COc1cc(/C=N/Nc2ccc([N+](=O)[O-])cc2S(=O)(=O)N2CCOCC2)cc(OC)c1OC` the inhibition was -6.8%. Work on `COc1ccc(C(=O)Nc2ccc3c(c2)nc(CN2CCCC2)n3C)cc1` yielded an inhibition of 9.7%. `NC(=O)CSC1=Nc2ccccc2C2=NC(c3ccccc3)C(=O)N12` (stereo not drawn) showed an inhibition of -8.5%. In the case of `CCOC(=O)N1CCN(Cc2ccc(O)c3ncccc23)CC1`, the inhibition is reported as 59.9% (active). `CCN=c1scc(C)n1/N=C/c1ccsc1` was tested, and the inhibition was -6.7%. `Cc1cnn(C(=O)c2oc3ccccc3c2C)c1` was tested, and the inhibition was -1.3%. `C/C=C/C(=O)N1c2ccccc2C(C)=CC1(C)C` was tested, and the inhibition was -2.5%. In the case of `CCOC(=O)c1c(-c2cccs2)csc1NC(C)=O`, the inhibition is reported as 7.1%. `COc1ccc(Nc2nc(C)cc(=O)[nH]2)cc1` gave an inhibition of 5.6%. For `CCN(C(=S)Nc1cccnc1)c1cccc2ccccc12`, the inhibition was 61.2% (active). `COC(=O)C(C(=O)OC)c1ccc(-n2cccc2)cc1` gave an inhibition of 11%. For `c1cc2nnnn2nc1N1CCCCC1`, the inhibition was -6.5%. With `O=C(OCC1O[C@@H](OC(=O)c2cc(O)c(O)c(O)c2)[C@@H](OC(=O)c2cc(O)c(O)c(O)c2)[C@@H](OC(=O)c2cc(O)c(O)c(O)c2)[C@@H]1OC(=O)c1cc(O)c(O)c(O)c1)c1cc(O)c(O)c(O)c1` (stereo partly drawn) the inhibition was 57.2% (active). Work on `Cc1ccc(NCCC(=O)c2cccc([N+](=O)[O-])c2)cc1` yielded an inhibition of 43.5%. With `O=C(O)CN1C(=O)/C(=C/c2ccc(SCc3ccccc3)o2)SC1=S` the inhibition was 85.2% (active). With `O=c1c(C/C=C/c2ccccc2)c(O)ccn1Cc1ccc(Cl)cc1Cl` the inhibition was 13.5%. `COC(=O)c1sc(=S)n(-c2ccccc2OC)c1N` gave an inhibition of 0.3%. `Nc1c2c(nc3ccc(Br)cc13)N(c1ccccc1)CC2` showed an inhibition of 17%. In the case of `Cn1c(N)c(C(=O)Nc2ccc3ccccc3c2)sc1=S`, the inhibition is reported as 64.8% (active). For `Cc1ccc(S(=O)(=O)/N=C2/C=C(Sc3ncn[nH]3)C(=O)c3ccccc32)cc1`, the inhibition was 101% (active). `Cc1cccc(NCc2ccc(O)c3ncccc23)c1C` was tested, and the inhibition was 60.4% (active). In the case of `CCOc1c(Cl)cc(CNc2ccc(S(N)(=O)=O)cc2)cc1OC`, the inhibition is reported as -1.5%. Compound `COc1cc(O)c2c(c1)OC(c1ccc(O)cc1)CC2=O` (stereo not drawn) has an inhibition of -1.3%. For `O=C(Nc1ccccc1NS(=O)(=O)c1ccc(F)cc1)C1CCCC1`, the inhibition was -1.7%. `O=C1NC(=Nc2ccccc2)c2ccc([N+](=O)[O-])cc21` was tested, and the inhibition was 28.5%. With `Cc1ccc(-n2nnnc2SCC(=O)N2CCc3ccccc3C2)cc1` the inhibition was -23.5%. `CC1CCN(C(=O)CSc2nnc(CSc3ncccn3)n2C)CC1` was tested, and the inhibition was -8.9%. For `O=C(c1cc(-c2ccco2)on1)N1CCN(c2ccccc2)CC1`, the inhibition was 53.5% (active). Compound `CCOc1cc(Cl)c(NC(=O)c2ccco2)cc1OCC` has an inhibition of 10.1%. With `Cn1c(=O)n(C)c2cc([N+](=O)[O-])c(N3CCN(S(C)(=O)=O)CC3)cc21` the inhibition was -6.6%. For `O=C1CCCN1c1nccs1`, the inhibition was -4.2%. Work on `O=C(CSc1nc2ccccc2o1)NCC(=O)c1ccccc1` yielded an inhibition of 10.6%. With `O=C(NCCO)C1CCN(S(=O)(=O)c2ccc(F)cc2)CC1` the inhibition was 10.2%. Compound `COc1ccc(N2CCN(C(=O)c3ccc(F)cc3)CC2)c([N+](=O)[O-])c1` has an inhibition of -4.8%. `CCN(C(=O)CSc1nnc(Cn2nnc3ccccc32)o1)c1nc(C)cs1` was tested, and the inhibition was 9.1%. `Cc1ccccc1NC(=O)c1sc(NC(=O)COc2ccccc2)c(C#N)c1C` showed an inhibition of 5.1%. `CCN1/C(=C/c2ccc3ccccc3[n+]2CC)C=Cc2ccccc21` was tested, and the inhibition was 15.5%. Work on `COCCNC(=O)/C(C#N)=C\c1ccc(CNS(=O)(=O)c2ccc(C)cc2)o1` yielded an inhibition of 6.2%. With `COCCNC(=O)C(c1cccs1)N(C(=O)Cn1nnc2ccccc21)c1cccc(C)c1` (stereo not drawn) the inhibition was 5.9%. With `O=[N+]([O-])c1cc(CN2CCCC2)c2cccnc2c1O` the inhibition was 5%. `COc1ccc2c(c1)CC/C2=N\OC(=O)c1ccccc1C` showed an inhibition of -5%. `COc1cc(OC)c(C2CC(=O)N3CN(c4ccccc4C)CSC3=C2C#N)cc1OC` (stereo not drawn) gave an inhibition of 30.5%. For `O=C(Cc1ccccc1F)OCC(=O)N1CCN(C(=O)c2ccco2)CC1`, the inhibition was -7.8%. `COCc1[nH]nc2c1C(c1cc(OC)c(O)c(OC)c1)C(C#N)=C(N)O2` (stereo not drawn) was tested, and the inhibition was 53.8% (active). With `Cc1csc(=Nc2c(C)n(C)n(-c3ccccc3)c2=O)n1-c1ccccc1` the inhibition was 1.6%. With `CCOC(=O)NC(=O)COC(=O)CNC(=O)c1cccc(OC)c1` the inhibition was -0.3%. Work on `CN(c1nnc(N)s1)C1CCCCC1` yielded an inhibition of -8.5%. `COc1ccc(-c2csc(NC(=O)c3cc(=O)c4ccccc4o3)n2)cc1OC` showed an inhibition of -9.2%. Work on `NNC(=O)COc1ccc(F)cc1` yielded an inhibition of 15.9%. With `O=C1C(=O)c2c(C(=O)c3ccccc3)coc2-c2ccccc21` the inhibition was 73.4% (active). `S=C(Nc1ccc(Cl)cc1)Nc1cccc2cnccc12` was tested, and the inhibition was 26.4%. Compound `O=C(C1CCN(S(=O)(=O)c2cccc3cccnc23)CC1)N1CCN(c2ccccc2)CC1` has an inhibition of 13.6%. In the case of `CCOc1cc(CNc2ccc(N3CCCC3)cc2)cc(Cl)c1OC`, the inhibition is reported as 83% (active). Compound `COc1ccc(/C=N/Nc2cc(N3CCCC3)nc(N3CCCC3)n2)cc1` has an inhibition of 32%. `C#CCOCCOCCOCCNc1nc(N2CCN(C(=O)[C@H]([C@@H](C)CC)n3cc(CCCN=C(N)N)nn3)CC2)nc(N2CCN(C(=O)[C@H](C)n3cc(CCCN=C(N)N)nn3)CC2)n1` was tested, and the inhibition was -22.8%. With `C=CCn1c(=S)[nH]c2ccccc2c1=O` the inhibition was 1.8%. With `Oc1ccc(CNc2ccc(F)cc2)c2cccnc12` the inhibition was 36.2%. `O=C(Cc1csc(N2CCOCC2)n1)N/N=C/c1ccc(O)c(O)c1O` was tested, and the inhibition was 83.3% (active). Work on `CN(C)/N=C/c1c(O)ccc2ccccc12` yielded an inhibition of 31.9%. `O=C(O)CSc1ncccn1` was tested, and the inhibition was -18.2%. In the case of `CC1(C)CC(=S)Nc2ccccc2S1`, the inhibition is reported as 41.8%. `CC(=O)Nc1ccc(/C(C)=N/NC(=O)c2ccccc2Cl)cc1` gave an inhibition of 5.1%. `S=c1[nH]nc(-c2cccnc2)o1` was tested, and the inhibition was -18.4%. Compound `COC(=O)C1=C(NC(=O)c2ccc(C)c(C)c2)CCS1` has an inhibition of 3.8%.
